Source: PubChem BioAssay AID894 (National Center for Advancing Translational Sciences (NCATS), 2007)
Values joined by “and” are separate entries in the source; they are usually repeats but may differ in a detail not shown here. Equal values may be shown once. Among all 150,000 compounds or so, about 6,500 (4.3%) were called active. Not shown: some 12% with an inconclusive outcome. The sample holds actives, similar compounds and a random draw of the others, so the mix is not that of the screen. The source holds several records for some structures; these can differ, active in one and inactive in another. Values without a mark were called inactive. Calls follow the shape of the dose curve; as a rule, active = well fitted inhibition curve with a large enough effect (not every such curve was filed as active); inconclusive = small, poorly fitted or top-dose-only effect, or another doubt; inactive = no such curve, though single readings can be large or run the other way.

biological target: 15-hydroxyprostaglandin dehydrogenase [NAD(+)] (Homo sapiens) (UniProt P15428); test: qHTS Assay for Inhibitors of HPGD (15-Hydroxyprostaglandin Dehydrogenase); settings: purified HPGD, NADH fluorescence kinetic, PGE2 substrate; activity change, negative = inhibition: active compounds read low
In short: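 20 nM HPGD preincubated 15 min at room temperature with compound in 50 mM Tris-HCl pH 8, 0.01% Tween 20. Started with 1 mM NAD+ and 30 uM prostaglandin E2; NADH fluorescence (360/450 nm) read 5 times over 30-s intervals, last minus first.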
% is scaled to controls: 0 for no effect and ±100 for the full control effect; potency is read from the fitted curve at half-maximal effect.

15-hydroxyprostaglandin dehydrogenase [NAD(+)] (Homo sapiens), sequence (P15428 whole entry, looked up): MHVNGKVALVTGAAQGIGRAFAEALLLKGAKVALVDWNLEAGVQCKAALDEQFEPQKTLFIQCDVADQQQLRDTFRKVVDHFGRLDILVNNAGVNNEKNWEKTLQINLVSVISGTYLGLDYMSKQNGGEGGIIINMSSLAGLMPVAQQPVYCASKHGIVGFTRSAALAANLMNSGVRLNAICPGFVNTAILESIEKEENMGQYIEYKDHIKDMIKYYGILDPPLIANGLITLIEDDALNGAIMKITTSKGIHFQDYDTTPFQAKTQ

| Compound | activity change, negative = inhibition | Potency |
| --- | --- | --- |
| Cc1c(Br)cc(C(=O)N2CCCCCC2)c(C)c1C |  | 14.1 µM (active) |
| Cc1ccc(-c2cn3cc([N+](=O)[O-])ccc3n2)cc1 | -11.8% |  |
| NC(=O)c1c(NC(=O)CSc2nnc(-c3ccco3)n2N)sc2c1CCCC2 |  | 14.1 µM (active) |
| O=C(Nc1ccccc1Cc1ccccc1)c1ccc2c(c1)SC1=NS(=O)(=O)CCN12 | -2.73% |  |
| COc1ccc(-c2nc3c(c4c2C[C@H](c2ccccc2)OC4)CN(C(=O)c2ccco2)CC3)c(C)c1 | -11.6% |  |
| CC1(C)CCc2nc(SCc3ccccc3)c(C#N)cc2C1 | -11% |  |
| Cc1ccc(S(=O)(=O)N(CC(=O)Nc2cccc([N+](=O)[O-])c2)Cc2ccc(Cl)cc2)cc1 | -3.74% |  |
| CC(=O)Nc1cccc(/C(C)=N/NC(=O)c2c(-c3ccccc3Cl)noc2C)c1 | -6.16% |  |
| Cc1cccc(N2CCN(C(=O)/C=C/c3ccco3)CC2)c1C | -20.4% |  |
| Clc1ccc(C2=CSC3=Nc4cccc5cccc(c45)N23)cc1 |  | 7.94 µM (active) |
| CCC(C)(C(=O)NC1CCCCC1)N(C)C(=O)c1ccc2c(c1)OCO2 (configuration not stated) | -0.912% |  |
| NC(=O)Nc1ccccc1C(=O)NCCc1ccccc1 | -3.92% |  |
| COC(=O)C1(C(C)=O)CC2=CC[C@H]3C(=O)N(c4ccccc4)C(=O)[C@H]3[C@@H]2Cc2ccccc2[C@@H]1C[N+](=O)[O-] (some centres not stated) | -2.53% and -4.27% |  |
| CC(C)Cc1cc(C(=O)NCCc2ccccc2)no1 | -20.6% |  |
| Cc1ccc(C)c(OCC(=O)N2CCN(C(=O)c3ccco3)CC2)c1 | 1.99% |  |
| CCC1C=C(c2ccccc2)C=CN=C1N(CC)CC (configuration not stated) | -4.96% |  |
| O=C(O)c1ccc(N=NN2CCOCC2)cc1 | -13.6% |  |
| COc1ccc(O)c(C(=O)c2cnc3onc(C(C)C)c3c2)c1 | -14.6% |  |
| CC(C)=C1SC(N2CCN(c3cccc(C)c3)CC2)=NC1=O | -16.6% |  |
| Cc1cnc(NC(=O)CSc2nnc(-c3ccc(Cl)cc3Cl)n2N)s1 |  | 25.1 µM (active) |
| CN(CC(=O)Nc1ccc(S(=O)(=O)N2CCCC2)cc1)Cc1ccc(Cl)c(Cl)c1 | -13.8% |  |

| Compound | activity change, negative = inhibition | Potency |
| --- | --- | --- |
| O=C(NCCCCCCNC(=O)NCc1ccco1)NCc1ccco1 | -9.22% |  |
| Cc1cccc(C(=O)NC(=S)N2CCN(c3ccc([N+](=O)[O-])cc3)CC2)c1 | -19.1% |  |
| N#Cc1cccc(CS(=O)(=O)c2nnnn2-c2cc(C(F)(F)F)cc(C(F)(F)F)c2)c1 | -8.91% |  |
| CCS(=O)(=O)n1nc(-c2ccccc2)nc1SCc1ccccc1 |  | 14.1 µM (active) |
| O=C(CCN1C(=O)c2ccccc2C1=O)NNC(=O)c1ccc(Cl)cc1Cl | -7.71% |  |
| O=C(NC1CC1)c1cccc(Br)c1 | -26.7% |  |
| CC(C)(C)C(=O)N1CCC[C@@]1(CO)C(=O)O | -2.24% |  |
| COc1cc2c(cc1OC)C(Nc1ccc(S(N)(=O)=O)cc1)=NC(C)(C)C2 | -7.98% |  |
| CCOC(=O)c1sc(NC(=O)CSc2ncccn2)c(C#N)c1C | -17.5% |  |
| CCC(C)NC(=O)c1ccccc1NC(=O)c1ccccc1N(C)S(C)(=O)=O (configuration not stated) | 1.34% |  |
| O=C(CNC(c1ccccc1)c1ccccc1)Nc1ccc(F)cc1 | -9.88% |  |
| Cn1c(=NC(=O)CSCC(=O)N2CCOCC2)sc2ccccc21 | -16.8% |  |
| CCCCCCCCCOC1OC(CO)C(O)C(O)C1NC(C)=O (configuration not stated) | -3.92% |  |
| CCOc1cc(/C=N/O)ccc1OCc1ccccc1F | -1.63% |  |
| CCOC(=O)c1c(C)[nH]c(=S)c(C#N)c1-c1ccccc1 | -27.3% |  |
| O=C(COc1ccccc1F)NNC(=O)c1ccc(N2CCCCC2)c([N+](=O)[O-])c1 | -21.3% |  |
| COCCCNC(=S)NC(=O)c1ccc([N+](=O)[O-])cc1 | -5.32% |  |
| Cc1ccnc(NC(=O)c2ccoc2C)c1 | -2.58% |  |
| Cc1c(O)c(Br)c(C)c(O)c1Br (tested in a mixture with another compound) |  | 0.891 µM (active) |
| CC(=O)c1sc(N/N=C\c2ccc(C)cc2)nc1C | -20.1% |  |
| COC(=O)c1ccccc1NS(=O)(=O)c1ccc2[nH]c(=O)[nH]c2c1 | -11.9% |  |

| Compound | activity change, negative = inhibition | Potency |
| --- | --- | --- |
| O=C(Cc1cccs1)N/N=C/c1ccc(OCc2ccccc2)cc1 | -20.3% |  |
| CCOc1ccccc1NC(=O)C1CCC(CNc2c(N3CCOCC3)c(=O)c2=O)CC1 (configuration not stated) | -25.1% |  |
| COc1ccc(C)cc1NC(=O)C(Sc1ccccc1)c1ccccc1 (configuration not stated) | -3.19% |  |
| O=C(Nc1ccccc1)OCc1cc(-c2ccc(Cl)cc2)on1 | -7.01% |  |
| C=CCOc1c(Br)cc(/C=N\n2nnnc2N)cc1OC | -12.6% |  |
| Cc1ccccc1CN1CCN(C(=O)c2cccc(F)c2)CC1 | 2.95% |  |
| COc1cc(C(=O)NNC(=O)c2ccc(S(=O)(=O)N3CCCCC3)cc2)cc(OC)c1OC | 5.41% |  |
| CN1CCC(=NNC(=O)c2ccc(N(Cc3ccc(Cl)cc3)S(C)(=O)=O)cc2)CC1 | -8.83% |  |
| CCOc1ccc(N2C(=O)/C(=C/c3ccc(C)o3)N(C)C2=S)cc1 | -30% |  |
| Cc1noc(C)c1S(=O)(=O)N1CCCC(C(=O)Nc2nccs2)C1 (configuration not stated) |  | 35.5 µM (active) |
| Oc1c(Cl)cc(Cl)c(Cl)c1Cc1c(O)c(Cl)cc(Cl)c1Cl | -15.8% and -6.53% | 35.5 µM (active) |
| O=C(Nc1cccc(C(=O)N2CCCC2)c1)c1ccccc1 | -13.5% |  |
| S=c1[nH]nc2c3c4c(sc3ncn12)CCCC4 |  | 20 µM (active) |
| O=[N+]([O-])c1c(NCCO)cc(Sc2nc3ccccc3s2)c2nonc12 |  | 11.2 µM (active) |
| O=C(/C=C/c1cccc([N+](=O)[O-])c1)NCCSCc1ccco1 |  | 25.1 µM (active) |
| COc1cccc(/C=N/NC(=O)c2[nH]nc3c2CCc2ccccc2-3)c1O |  | 35.5 µM (active) |
| O=C(NNC(=O)c1cc2c(s1)CCCC2)c1ccccc1 | -17.6% |  |
| COc1cc(OC)nc(N/N=C(\c2ccccc2)c2ccncc2)n1 | -10.6% |  |
| O=C(OCC(=O)c1c[nH]c2ccccc12)c1cccc(O)c1 | -8.39% |  |
